Measured values taken from paper PMC11062922 (Nature Chemical Biology, 2023).
Like-named read-outs stand apart in the source and are kept apart here.

Columns and labels:
Set-up in all cases: species or system human, MV4-11 + K-562 + COLO205 + SK-N-BE2 + OVCAR-8
[1] = system: AKT1; details: read-out: apparent Kd, n = 1
[2] = system: AKT2; details: read-out: apparent Kd; compound concentrations:100 nM and 1000 nM (sheet 'Samples'); n = 1
[3] = system: ATM; details: read-out: apparent Kd; compound concentrations:100 nM and 1000 nM (sheet 'Samples'); n = 1
[4] = system: CIT; details: read-out: apparent Kd; compound concentrations:100 nM and 1000 nM (sheet 'Samples'); n = 1
[5] = system: ERBB3; details: read-out: apparent Kd, n = 1
[6] = system: GSK3A; details: read-out: apparent Kd, n = 1
[7] = system: GSK3B; details: read-out: apparent Kd, n = 1
[8] = system: LATS1; details: read-out: apparent Kd; compound concentrations:100 nM and 1000 nM (sheet 'Samples'); n = 1
[9] = system: MARK2; details: read-out: apparent Kd; compound concentrations:100 nM and 1000 nM (sheet 'Samples'); n = 1
[10] = system: MARK3; details: read-out: apparent Kd; compound concentrations:100 nM and 1000 nM (sheet 'Samples'); n = 1
[11] = system: MARK4; details: read-out: apparent Kd; compound concentrations:100 nM and 1000 nM (sheet 'Samples'); n = 1
[12] = system: PAK4; details: read-out: apparent Kd; compound concentrations:100 nM and 1000 nM (sheet 'Samples'); n = 1
[13] = system: PAK6; details: read-out: apparent Kd; compound concentrations:100 nM and 1000 nM (sheet 'Samples'); n = 1
[14] = system: PKN1; details: read-out: apparent Kd; compound concentrations:100 nM and 1000 nM (sheet 'Samples'); n = 1
[15] = system: PKN3; details: read-out: apparent Kd; compound concentrations:100 nM and 1000 nM (sheet 'Samples'); n = 1
[16] = system: PRKACA; details: read-out: apparent Kd; compound concentrations:100 nM and 1000 nM (sheet 'Samples'); n = 1
[17] = system: PRKACB; details: read-out: apparent Kd; compound concentrations:100 nM and 1000 nM (sheet 'Samples'); n = 1
[18] = system: PRKCD; details: read-out: apparent Kd, n = 1
[19] = system: PRKCQ; details: read-out: apparent Kd; compound concentrations:100 nM and 1000 nM (sheet 'Samples'); n = 1
[20] = system: PRKG1; details: read-out: apparent Kd; compound concentrations:100 nM and 1000 nM (sheet 'Samples'); n = 1
[21] = system: PRKX; details: read-out: apparent Kd; compound concentrations:100 nM and 1000 nM (sheet 'Samples'); n = 1
[22] = system: TTN; details: read-out: apparent Kd; compound concentrations:100 nM and 1000 nM (sheet 'Samples'); n = 1
[23] = system: CDC42; details: read-out: apparent Kd; compound concentrations: 100 nM and 1000 nM (sheet 'Samples'), CATDS: 5.0343094610780299E-2; n = 1
[24] = system: DYNC1LI1; details: read-out: apparent Kd; compound concentrations: 100 nM and 1000 nM (sheet 'Samples'), CATDS: 4.8109196484876701E-2; n = 1
[25] = system: GARS; details: read-out: apparent Kd; compound concentrations: 100 nM and 1000 nM (sheet 'Samples'), CATDS: 4.5585082575177599E-2; n = 1
[26] = system: HSP90B1; details: read-out: apparent Kd; compound concentrations: 100 nM and 1000 nM (sheet 'Samples'), CATDS: 4.7547071429497198E-2; n = 1
[27] = system: MAP2K1; details: read-out: apparent Kd; compound concentrations: 100 nM and 1000 nM (sheet 'Samples'), CATDS: 4.25622085031407E-2; n = 1
[28] = system: MAP2K2; details: read-out: apparent Kd; compound concentrations: 100 nM and 1000 nM (sheet 'Samples'), CATDS: 4.6529537247477E-2; n = 1
[29] = system: MDN1; details: read-out: apparent Kd; compound concentrations: 100 nM and 1000 nM (sheet 'Samples'), CATDS: 4.19866133995229E-2; n = 1
[30] = system: MYLK3; details: read-out: apparent Kd; compound concentrations: 100 nM and 1000 nM (sheet 'Samples'), CATDS: 4.95763825338097E-2; n = 1
[31] = system: NNT; details: read-out: apparent Kd; compound concentrations: 100 nM and 1000 nM (sheet 'Samples'), CATDS: 4.95392498935424E-2; n = 1
[32] = system: NQO1; details: read-out: apparent Kd; compound concentrations: 100 nM and 1000 nM (sheet 'Samples'), CATDS: 4.7041069195994198E-2; n = 1
[33] = system: OPA1; details: read-out: apparent Kd; compound concentrations: 100 nM and 1000 nM (sheet 'Samples'), CATDS: 4.33362445952395E-2; n = 1
[34] = system: PGK1; details: read-out: apparent Kd; compound concentrations: 100 nM and 1000 nM (sheet 'Samples'), CATDS: 0.623413247361988; n = 1
[35] = system: PRKCA; details: read-out: apparent Kd; compound concentrations: 100 nM and 1000 nM (sheet 'Samples'), CATDS: 4.05038047397221E-2; n = 1
[36] = system: TNIK; details: read-out: apparent Kd; compound concentrations: 100 nM and 1000 nM (sheet 'Samples'), CATDS: 4.3236885400500899E-2; n = 1
[37] = system: VDAC3; details: read-out: apparent Kd; compound concentrations: 100 nM and 1000 nM (sheet 'Samples'), CATDS: 4.2633905781269299E-2; n = 1
[38] = system: ADRBK1; details: read-out: apparent Kd; compound concentrations: 100 nM and 1000 nM (sheet 'Samples'), CATDS: 0.168792750193444; n = 1
[39] = system: MAPK14; details: read-out: apparent Kd; compound concentrations: 100 nM and 1000 nM (sheet 'Samples'), CATDS: 0.54620788714076096; n = 1
[40] = system: MAPK9; details: read-out: apparent Kd; compound concentrations: 100 nM and 1000 nM (sheet 'Samples'), CATDS: 0.17242966969454199; n = 1
[41] = system: MAPKAPK2; details: read-out: apparent Kd; compound concentrations: 100 nM and 1000 nM (sheet 'Samples'), CATDS: 0.40894707261739799; n = 1
[42] = compound concentrations:100 nM and 1000 nM (sheet 'Samples')

CCn1c(-c2nonc2N)nc2c(C#CC(C)(C)O)ncc(OC[C@@H]3CCCN3)c21.O=C(O)C(F)(F)F [GSK614526A]
potency estimated from few doses [1, 42]: 1090 nM
potency estimated from few doses [2]: 934 nM
potency estimated from few doses [3]: 303 nM
potency estimated from few doses [4]: 983 nM
potency estimated from few doses [5, 42]: 1810 nM
potency estimated from few doses [6, 42]: 365 nM
potency estimated from few doses [7, 42]: 440 nM
potency estimated from few doses [8]: 634 nM
potency estimated from few doses [9]: 762 nM
potency estimated from few doses [10]: 607 nM
potency estimated from few doses [11]: 1040 nM
potency estimated from few doses [12]: 66.7 nM
potency estimated from few doses [13]: 821 nM
potency estimated from few doses [14]: 215 nM
potency estimated from few doses [15]: 150 nM
potency estimated from few doses [16]: 144 nM
potency estimated from few doses [17]: 510 nM
potency estimated from few doses [18, 42]: 2140 nM
potency estimated from few doses [19]: 1170 nM
potency estimated from few doses [20]: 69.9 nM
potency estimated from few doses [21]: 1.38 nM
potency estimated from few doses [22]: 544 nM

Cn1cc(C2=C(c3cn(C)c4c(N)cccc34)C(=O)NC2=O)c2ccccc21 [RO0317482-000]
potency estimated from few doses ([1]; compound concentrations: 100 nM and 1000 nM (sheet 'Samples'), CATDS: 4.4101078523111903E-2): 1790 nM
potency estimated from few doses [23]: 1310 nM
potency estimated from few doses [24]: 1450 nM
potency estimated from few doses ([5]; compound concentrations: 100 nM and 1000 nM (sheet 'Samples'), CATDS: 4.7313636214179999E-2): 1510 nM
potency estimated from few doses [25]: 1650 nM
potency estimated from few doses ([6]; compound concentrations: 100 nM and 1000 nM (sheet 'Samples'), CATDS: 8.5551067641828404E-2): 484 nM
potency estimated from few doses ([7]; compound concentrations: 100 nM and 1000 nM (sheet 'Samples'), CATDS: 0.10546569208605799): 343 nM
potency estimated from few doses [26]: 1490 nM
potency estimated from few doses [27]: 1960 nM
potency estimated from few doses [28]: 1570 nM
potency estimated from few doses [29]: 2030 nM
potency estimated from few doses [30]: 1360 nM
potency estimated from few doses [31]: 1360 nM
potency estimated from few doses [32]: 1530 nM
potency estimated from few doses [33]: 1870 nM
potency estimated from few doses [34]: 20.4 nM
potency estimated from few doses [35]: 2240 nM
potency estimated from few doses ([18]; compound concentrations: 100 nM and 1000 nM (sheet 'Samples'), CATDS: 3.9953874898385103E-2): 2330 nM
potency estimated from few doses [36]: 1880 nM
potency estimated from few doses [37]: 1950 nM

Cl.Cn1c(=O)c(Oc2ccc(F)cc2F)cc2cnc(NCC(C)(C)O)nc21 [RO3308967-001]
potency estimated from few doses [38]: 1780 nM
potency estimated from few doses [39]: 44 nM
potency estimated from few doses [40]: 1600 nM
potency estimated from few doses [41]: 76.7 nM
